Test results reported in PubChem BioAssay (NCATS).
Inconclusive results are not listed. The source made the active and inactive calls. Calls come from the whole dose curve; as a rule, active = well fitted cell-killing curve with a large enough effect; inconclusive = small, poorly fitted or top-dose-only effect, or effect the other way; inactive = no such curve, though single readings can be large or run the other way.

How the values were obtained:
[1] = Quantitative High-Throughput drug screen in 47 multiple myeloma cell lines against the NCATS MIPE library collection: KMS28PE_JCRB cell viability assay (AID 1918983); note: nearly all actives have a fitted effect of over 35% in size; note: potency is the fitted concentration of half-maximal effect
In short: (§1)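 500 cells/well; MIPE 4.0 drugs pin-transferred; 48 h, 37C, 5% CO2. CellTiter-Glo, 5 min RT, luminescence. Controls: DMSO 100%, media 0%.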

[2] = Quantitative High-Throughput drug screen in 47 multiple myeloma cell lines against the NCATS MIPE library collection: KMS34_JCRB cell viability assay (AID 1918985); note: nearly all actives have a fitted effect of over 40% in size
In short: as §1

[3] = Quantitative High-Throughput drug screen in 47 multiple myeloma cell lines against the NCATS MIPE library collection: OPM1_PLB cell viability assay (AID 1918989); note: nearly all actives have a fitted effect of over 40% in size; note: potency is the fitted concentration of half-maximal effect
In short: as §1

[4] = Quantitative High-Throughput drug screen in 47 multiple myeloma cell lines against the NCATS MIPE library collection: U266_ATCC cell viability assay (AID 1919864); note: nearly all actives have a fitted effect of over 35% in size; note: potency is the fitted concentration of half-maximal effect
In short: as §1

[5] = Quantitative High-Throughput drug screen in 47 multiple myeloma cell lines against the NCATS MIPE library collection: XG6_PLB cell viability assay (AID 1919865); note: nearly all actives have a fitted effect of over 40% in size; note: potency is the fitted concentration of half-maximal effect
In short: as §1

[6] = Quantitative High-Throughput drug screen in 47 multiple myeloma cell lines against the NCATS MIPE library collection: VP6_DJ cell viability assay (AID 1919867); note: nearly all actives have a fitted effect of over 40% in size; note: potency is the fitted concentration of half-maximal effect
In short: as §1

[7] = Quantitative High-Throughput drug screen in 47 multiple myeloma cell lines against the NCATS MIPE library collection: UTMC2_PLB cell viability assay (AID 1919868); details: CellTiter-Glo ATP luminescence, 48 h; viability (% of DMSO control): at 45.8 µM (top of the series); note: nearly all actives have a fitted effect of over 55% in size; note: potency is the fitted concentration of half-maximal effect
In short: as §1

[8] = Quantitative High-Throughput drug screen in 47 multiple myeloma cell lines against the NCATS MIPE library collection: PE2_PLB cell viability assay (AID 1919869); note: nearly all actives have a fitted effect of over 35% in size; note: potency is the fitted concentration of half-maximal effect
In short: as §1

[9] = Quantitative High-Throughput drug screen in 47 multiple myeloma cell lines against the NCATS MIPE library collection: PCM6_Riken cell viability assay (AID 1919870); note: nearly all actives have a fitted effect of over 30% in size; note: potency is the fitted concentration of half-maximal effect
In short: as §1

[10] = Quantitative High-Throughput drug screen in 47 multiple myeloma cell lines against the NCATS MIPE library collection: KMS11_JCRBsus cell viability assay (AID 1919873); note: nearly all actives have a fitted effect of over 50% in size; note: potency is the fitted concentration of half-maximal effect
In short: as §1

[11] = Quantitative High-Throughput drug screen in 47 multiple myeloma cell lines against the NCATS MIPE library collection: KMS28BM_JCRB cell viability assay (AID 1919874); note: nearly all actives have a fitted effect of over 35% in size; note: potency is the fitted concentration of half-maximal effect
In short: as §1

[12] = Quantitative High-Throughput drug screen in 47 multiple myeloma cell lines against the NCATS MIPE library collection: OCIMY7_PLB cell viability assay (AID 1918987); details: OCI-MY7 myeloma viability, CellTiter-Glo ATP, 48 h; viability (% of DMSO): at 45.8 µM (top of the series); note: nearly all actives have a fitted effect of over 65% in size; note: potency is the fitted concentration of half-maximal effect
In short: as §1

[13] = Quantitative High-Throughput drug screen in 47 multiple myeloma cell lines against the NCATS MIPE library collection: OCIMY5_PLB cell viability assay (AID 1918988); note: nearly all actives have a fitted effect of over 65% in size; note: potency is the fitted concentration of half-maximal effect
In short: as §1

[14] = Quantitative High-Throughput drug screen in 47 multiple myeloma cell lines against the NCATS MIPE library collection: RPMI8226_ATCC cell viability assay (AID 1919871); note: nearly all actives have a fitted effect of over 30% in size; note: potency is the fitted concentration of half-maximal effect
In short: as §1

[15] = Quantitative High-Throughput drug screen in 47 multiple myeloma cell lines against the NCATS MIPE library collection: XG1_PLB cell viability assay (AID 1919866); note: nearly all actives have a fitted effect of over 35% in size; note: potency is the fitted concentration of half-maximal effect
In short: as §1

[16] = Quantitative High-Throughput drug screen in 47 multiple myeloma cell lines against the NCATS MIPE library collection: OPM2_DSMZ cell viability assay (AID 1919872); note: nearly all actives have a fitted effect of over 30% in size; note: potency is the fitted concentration of half-maximal effect
In short: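 Myeloma cells (500 per well) were exposed to MIPE 4.0 compounds by pin transfer and incubated 48 hours at 37C, 5% CO2. Viability was read as ATP by CellTiter-Glo luminescence, normalised to DMSO (100%) and media-only (0%) wells.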

[17] = Quantitative High-Throughput drug screen in 47 multiple myeloma cell lines against the NCATS MIPE library collection: SKMM1_PLB cell viability assay (AID 1919863); details: SKMM1 myeloma viability, CellTiter-Glo ATP, 48 h; viability: active compounds read low; note: nearly all actives have a fitted effect of over 35% in size; note: potency is the fitted concentration of half-maximal effect
In short: as §1

CCCCCCCCCCCCc1ccc(S(=O)(=O)Nc2nncs2)cc1
inactive: Potency [1] | Potency [2] | Potency [3] | Potency [4] | Potency [5] | Potency [6] | Potency [7] | Potency [9] | Potency [10] | Potency [11]
active: Potency [8] 8330 nM

Cn1c(Nc2ccc(C(F)(F)F)cc2)nc2cc(Oc3ccnc(-c4ncc(C(F)(F)F)[nH]4)c3)ccc21
active: Potency [1] 23500 nM | Potency [12] 3720 nM | Potency [13] 9350 nM | Potency [3] 16600 nM | Potency [4] 6620 nM | Potency [5] 5900 nM | Potency [6] 13200 nM | Potency [7] 16600 nM | Potency [8] 16600 nM | Potency [9] 1870 nM | Potency [14] 16600 nM

O=C(O)C=Cc1ccc(Cn2ccnc2)cc1
inactive: Potency [1] | Potency [2] | Potency [3] | Potency [4] | Potency [5] | Potency [15] | Potency [6] | Potency [7] | Potency [8] | Potency [14] | Potency [16] | Potency [11]

C[C@H](NC(=O)[C@@H](O)c1cc(F)cc(F)c1)C(=O)N[C@@H]1C(=O)N(C)c2ccccc2-c2ccccc21
active: Potency [5] 11800 nM | Potency [15] 16600 nM | Potency [10] 1870 nM
inactive: Potency [1] | Potency [2] | Potency [3] | Potency [4] | Potency [9] | Potency [14] | Potency [16] | Potency [11]

C[C@H](O)[C@@H]1C(=O)N2C(C(=O)O)=C(S[C@@H]3CN[C@H](CNS(N)(=O)=O)C3)[C@@H](C)[C@@H]12
inactive: Potency [1] | Potency [2] | Potency [4] | Potency [15] | Potency [6] | Potency [7] | Potency [9] | Potency [16] | Potency [10] | Potency [11]

COc1cccc2c1C(=O)c1c(O)c3c(c(O)c1C2=O)C[C@@](O)(C(=O)CO)C[C@H]3O[C@H]1C[C@H](N)[C@H](O)[C@H](C)O1
active: Potency [1] 166 nM | Potency [12] 166 nM | Potency [13] 166 nM | Potency [3] 526 nM | Potency [17] 209 nM | Potency [4] 372 nM | Potency [5] 132 nM | Potency [15] 296 nM | Potency [6] 264 nM | Potency [7] 118 nM | Potency [8] 118 nM | Potency [9] 105 nM | Potency [14] 235 nM | Potency [16] 1180 nM | Potency [10] 743 nM | Potency [11] 296 nM

CC[C@@]1([C@@H]2O[C@@H]([C@H]3O[C@@](O)(CO)[C@H](C)C[C@H]3C)C[C@H]2C)CC[C@H]([C@]2(C)CC[C@]3(C[C@H](O)[C@@H](C)[C@@H]([C@@H](C)[C@@H](OC)[C@H](C)C(=O)O)O3)O2)O1
active: Potency [1] 512 nM | Potency [12] 229 nM | Potency [13] 102 nM | Potency [3] 162 nM | Potency [4] 363 nM | Potency [5] 257 nM | Potency [15] 363 nM | Potency [6] 512 nM | Potency [7] 182 nM | Potency [8] 323 nM | Potency [14] 229 nM | Potency [10] 288 nM | Potency [11] 575 nM

c1cncc(CN2CCC(n3ncc4c(N5CCOCC5)nc(-c5ccc6[nH]ccc6c5)nc43)CC2)c1
active: Potency [1] 6620 nM | Potency [12] 9350 nM | Potency [13] 13200 nM | Potency [3] 2640 nM | Potency [17] 23500 nM | Potency [4] 5260 nM | Potency [5] 1660 nM | Potency [6] 3320 nM | Potency [8] 1480 nM | Potency [9] 11800 nM | Potency [14] 6620 nM | Potency [16] 14800 nM | Potency [10] 590 nM | Potency [11] 11800 nM

N#Cc1c(C2CCNCC2)cc(-c2c(O)cccc2OCC2CC2)nc1N
active: Potency [1] 26400 nM | Potency [12] 2350 nM | Potency [3] 20900 nM | Potency [17] 18700 nM | Potency [4] 13200 nM | Potency [5] 1050 nM | Potency [15] 4180 nM | Potency [6] 18700 nM | Potency [8] 18700 nM | Potency [9] 8330 nM | Potency [14] 20900 nM | Potency [10] 18700 nM

COC(=O)C=CC(=O)OC
active: Potency [12] 1320 nM | Potency [13] 11800 nM | Potency [5] 1320 nM | Potency [15] 1320 nM | Potency [6] 2640 nM | Potency [7] 2350 nM | Potency [9] 3320 nM
inactive: Potency [1] | viability [17] 144% | Potency [14] | Potency [16] | Potency [11]

COc1cc2ncnc(Nc3cccc(Br)c3)c2cc1OC
active: Potency [1] 2960 nM | Potency [12] 37.2 nM | Potency [13] 11.8 nM | Potency [3] 7430 nM | Potency [5] 11.8 nM | Potency [15] 37.2 nM | Potency [6] 743 nM
inactive: Potency [4]

CC1(C)[C@H](O[C@H]2O[C@H](C(=O)O)[C@@H](O)[C@H](O)[C@H]2O[C@@H]2O[C@H](C(=O)O)[C@@H](O)[C@H](O)[C@H]2O)CC[C@@]2(C)[C@H]1CC[C@]1(C)[C@H]2C(=O)C=C2[C@H]3C[C@@](C)(C(=O)O)CC[C@]3(C)CC[C@]21C
inactive: Potency [1] | Potency [2] | Potency [13] | viability [17] 142% | Potency [5] | Potency [15] | Potency [6] | Potency [16] | Potency [11]

Cc1ccc(O)c(C(CCN(C(C)C)C(C)C)c2ccccc2)c1 (stereo unspecified)
inactive: Potency [1] | Potency [12] | Potency [13] | Potency [3] | Potency [4] | Potency [5] | Potency [15] | Potency [6] | Potency [8] | Potency [9] | Potency [14] | Potency [10]

Cc1cn([C@@H]2O[C@H](CO)[C@@H](O)[C@H]2F)c(=O)[nH]c1=O
inactive: Potency [1] | Potency [3] | Potency [15] | Potency [7] | Potency [8] | Potency [14] | Potency [16] | Potency [10] | Potency [11]
active: Potency [6] 14800 nM
